The results in this text go back to PMC8384837, “Expanding the binding specificity for RNA recognition by a PUF domain”.

Common to all, as to test: yeast three-hybrid, YBZ-1, SC-Leu-His + 0.5 mM 3-AT, 4 days
Conditions in all cases: tags: N-Gal4 AD-HA kept; label: inside an RPR1-promoter hybrid RNA with tandem MS2 sites; ssRNA

For one assay, the target named is T1, PUM1 PUF domain R6-KYR (Homo sapiens, UniProt Q14671 828-1176, N1043K;Q1047R).
T1 sequence: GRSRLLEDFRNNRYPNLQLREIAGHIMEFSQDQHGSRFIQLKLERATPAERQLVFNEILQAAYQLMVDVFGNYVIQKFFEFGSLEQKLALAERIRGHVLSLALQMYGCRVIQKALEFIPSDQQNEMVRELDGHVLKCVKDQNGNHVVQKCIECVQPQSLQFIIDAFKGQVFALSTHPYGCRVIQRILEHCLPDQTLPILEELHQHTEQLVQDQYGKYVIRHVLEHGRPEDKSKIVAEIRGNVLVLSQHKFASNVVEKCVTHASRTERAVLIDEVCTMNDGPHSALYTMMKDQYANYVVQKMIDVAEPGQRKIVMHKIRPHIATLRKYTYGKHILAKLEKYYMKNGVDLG
The essentials: (§1)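 A centromeric plasmid in strain YBZ-1 co-expressed Pumilio-1 PUF domain libraries, randomized at the three base-contacting residues of each repeat, with matching RNA elements; the strain carries a LexA–MS2 coat fusion and a HIS3 reporter. After four days on SC-Leu (input) or SC-Leu-His + 0.5 mM 3-AT (selection), the repeat regions were PCR-amplified and Illumina-sequenced. The interaction score is the log change in variant frequency from input to selection, using log2 and a pseudocount of 1 where absent.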

Another assay concerns the target PUM1 PUF domain R3-VNV (Homo sapiens, UniProt Q14671 828-1176, C935V;R936N;Q939V). The procedure, abridged: as §1
The next assay deals with PUM1 PUF domain R8-CWR (Homo sapiens, UniProt Q14671 828-1176, N1122C;Y1123W;Q1126R). The essentials: as §1
Another assay has as its target PUM1 PUF domain R8-KWR (Homo sapiens, UniProt Q14671 828-1176, N1122K;Y1123W;Q1126R). The essentials: as §1
A further assay concerns the target PUM1 PUF domain R7-VER (Homo sapiens, UniProt Q14671 828-1176, S1079V;N1080E;E1083R). The essentials: as §1
For a further assay, the target named is PUM1 PUF domain R1-RRV (Homo sapiens, UniProt Q14671 828-1176, S863R;Q867V). The procedure, abridged:
as §1

Another assay concerns the target PUM1 PUF domain R5-RAP (Homo sapiens, UniProt Q14671 828-1176, C1007R;R1008A;Q1011P). The procedure, abridged:
as §1

In another assay the target is PUM1 PUF domain R5-RKV (Homo sapiens, UniProt Q14671 828-1176, C1007R;R1008K;Q1011V). The essentials: as §1
Another assay has as its target PUM1 PUF domain R8-KYA (Homo sapiens, UniProt Q14671 828-1176, N1122K;Q1126A). The procedure, abridged:
as §1

The target of the next assay is PUM1 PUF domain R5-DWH (Homo sapiens, UniProt Q14671 828-1176, C1007D;R1008W;Q1011H). The procedure, abridged:
as §1

Turning to “GGCUAGAACUAGUGGAUCCCCCGGCGCCCGGCGGCUCGAGCCCGGGUAAGUGUAAAUAGUCUGCAUGCCGCCGGGCGCCAUGCCUGCAGGUCGACUCUAGAAAACAUG”, the binding signal was 5.19 log2 enrichment (interaction score) with PUM1 PUF domain R6-KYR, 3.12 log2 enrichment (interaction score) with PUM1 PUF domain R3-VNV, 4.45 log2 enrichment (interaction score) with PUM1 PUF domain R8-CWR and 5.93 log2 enrichment (interaction score) in the assay with PUM1 PUF domain R8-KWR.

For “GGCUAGAACUAGUGGAUCCCCCGGCGCCCGGCGGCUCGAGCCCGGGUAAGUUUAAAUAGUCUGCAUGCCGCCGGGCGCCAUGCCUGCAGGUCGACUCUAGAAAACAUG”, the binding signal with PUM1 PUF domain R7-VER was 3.22 log2 enrichment (interaction score).

As for “GGCUAGAACUAGUGGAUCCCCCGGCGCCCGGCGGCUCGAGCCCGGGUAAGUGUAAAUGGUCUGCAUGCCGCCGGGCGCCAUGCCUGCAGGUCGACUCUAGAAAACAUG”, in the assay with PUM1 PUF domain R1-RRV, the binding signal is 1.17 log2 enrichment (interaction score).

As to “GGCUAGAACUAGUGGAUCCCCCGGCGCCCGGCGGCUCGAGCCCGGGUAAGUGUUAAUAGUCUGCAUGCCGCCGGGCGCCAUGCCUGCAGGUCGACUCUAGAAAACAUG”, the binding signal with PUM1 PUF domain R5-RAP was 0.85 log2 enrichment (interaction score).

With “GGCUAGAACUAGUGGAUCCCCCGGCGCCCGGCGGCUCGAGCCCGGGUAAGUGUAAAUCGUCUGCAUGCCGCCGGGCGCCAUGCCUGCAGGUCGACUCUAGAAAACAUG”, the binding signal with PUM1 PUF domain R1-RRV was 3.63 log2 enrichment (interaction score).

Take “GGCUAGAACUAGUGGAUCCCCCGGCGCCCGGCGGCUCGAGCCCGGGUAAGUGUCAAUAGUCUGCAUGCCGCCGGGCGCCAUGCCUGCAGGUCGACUCUAGAAAACAUG”: the binding signal was 4.21 log2 enrichment (interaction score) with PUM1 PUF domain R5-RAP and 2.43 log2 enrichment (interaction score) with PUM1 PUF domain R5-RKV.

Turning to “GGCUAGAACUAGUGGAUCCCCCGGCGCCCGGCGGCUCGAGCCCGGGUAAGGGUAAAUAGUCUGCAUGCCGCCGGGCGCCAUGCCUGCAGGUCGACUCUAGAAAACAUG”, the binding signal with PUM1 PUF domain R8-CWR was 2.72 log2 enrichment (interaction score).

On to “GGCUAGAACUAGUGGAUCCCCCGGCGCCCGGCGGCUCGAGCCCGGGUAAGCGUAAAUAGUCUGCAUGCCGCCGGGCGCCAUGCCUGCAGGUCGACUCUAGAAAACAUG”, for which the values for the binding signal in the assay with PUM1 PUF domain R8-KYA, in the assay with PUM1 PUF domain R8-CWR and with PUM1 PUF domain R8-KWR were 3.04 log2 enrichment (interaction score), 4.31 log2 enrichment (interaction score) and 6.68 log2 enrichment (interaction score), respectively.

Turning to “GGCUAGAACUAGUGGAUCCCCCGGCGCCCGGCGGCUCGAGCCCGGGUAAGUGUGAAUAGUCUGCAUGCCGCCGGGCGCCAUGCCUGCAGGUCGACUCUAGAAAACAUG”, the binding signal with PUM1 PUF domain R5-DWH was 4.75 log2 enrichment (interaction score).

On to “GGCUAGAACUAGUGGAUCCCCCGGCGCCCGGCGGCUCGAGCCCGGGUAAGUGUAAAUUGUCUGCAUGCCGCCGGGCGCCAUGCCUGCAGGUCGACUCUAGAAAACAUG”, for which, in the assay with PUM1 PUF domain R1-RRV, the binding signal was 3.36 log2 enrichment (interaction score).
